What all share (assay): DAPPL (digital affinity profiling via proximity ligation, sequencing); 10 mM Tris-HCl pH 7.5, 50 mM NaCl, 1 mM DTT, 4% glycerol, room temperature, 30 min; GST-TFs on glutathione beads, 16-mer random dsDNA library, 0.1% formaldehyde crosslink after washing; high values mean tight binding
One assay addresses T1, FEV (Homo sapiens, UniProt Q99581 1-238).
T1 sequence: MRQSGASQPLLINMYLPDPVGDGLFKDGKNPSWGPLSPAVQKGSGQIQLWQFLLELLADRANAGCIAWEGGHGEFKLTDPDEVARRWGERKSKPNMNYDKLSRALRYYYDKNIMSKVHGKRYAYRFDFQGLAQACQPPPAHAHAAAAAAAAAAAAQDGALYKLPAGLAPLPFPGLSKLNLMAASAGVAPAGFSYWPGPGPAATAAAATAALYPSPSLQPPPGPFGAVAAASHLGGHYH
The settings on record: protein: recombinant; tags: N-terminal GST; dsDNA, one strand shown. A digest of the protocol:
(§1)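 Human transcription factors were made in yeast as GST fusions, captured on glutathione beads and barcoded with DNA. With a tag-only sample included, the pool was incubated with 200 nmole of a random double-stranded 16-mer DNA library in Tris/NaCl/DTT/glycerol buffer at room temperature for 30 min, then crosslinked with 0.1% formaldehyde after washing, ligated by proximity, amplified and sequenced. For binding signal, each hexamer's read frequency for a factor is divided by its frequency for the tag-only sample.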

The target in a further assay is ETV5 (Homo sapiens, UniProt P41161 1-510). The conditions noted are these: protein: recombinant; tags: N-terminal GST; dsDNA, one strand shown. A digest of the protocol: as §1
ETV5, sequence (P41161 whole entry): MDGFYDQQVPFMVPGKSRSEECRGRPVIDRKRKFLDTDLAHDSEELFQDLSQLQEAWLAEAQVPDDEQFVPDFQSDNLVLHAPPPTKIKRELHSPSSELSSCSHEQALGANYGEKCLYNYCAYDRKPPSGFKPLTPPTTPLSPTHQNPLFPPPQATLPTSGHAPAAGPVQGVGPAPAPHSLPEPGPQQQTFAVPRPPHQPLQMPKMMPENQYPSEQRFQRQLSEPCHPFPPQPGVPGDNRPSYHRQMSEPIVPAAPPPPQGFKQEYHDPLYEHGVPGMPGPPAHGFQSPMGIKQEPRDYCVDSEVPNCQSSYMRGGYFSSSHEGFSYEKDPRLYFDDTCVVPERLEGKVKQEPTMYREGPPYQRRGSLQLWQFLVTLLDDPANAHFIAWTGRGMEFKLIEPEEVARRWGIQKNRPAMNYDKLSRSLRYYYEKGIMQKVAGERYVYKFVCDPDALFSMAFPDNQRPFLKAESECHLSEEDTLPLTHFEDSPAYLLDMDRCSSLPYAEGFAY
The next assay concerns the target HSF1 (Homo sapiens, UniProt Q00613 1-529). The conditions noted are these: protein: recombinant; tags: N-terminal GST; chain copies: 3; dsDNA, one strand shown. The method in brief: as §1
Another assay concerns the target T2, SPIC (Homo sapiens, UniProt Q8N5J4 1-248).
T2 sequence: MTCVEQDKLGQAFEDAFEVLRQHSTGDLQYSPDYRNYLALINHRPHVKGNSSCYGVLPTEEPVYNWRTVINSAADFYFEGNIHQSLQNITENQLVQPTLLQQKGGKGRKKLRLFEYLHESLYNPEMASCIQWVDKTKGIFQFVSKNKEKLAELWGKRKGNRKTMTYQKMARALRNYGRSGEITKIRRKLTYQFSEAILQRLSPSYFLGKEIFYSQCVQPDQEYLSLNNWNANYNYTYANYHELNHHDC
The conditions noted are these: protein: recombinant; tags: N-terminal GST; dsDNA, one strand shown. The method in brief: as §1

The next assay deals with ELF4 (Homo sapiens, UniProt Q99607 1-663). The settings on record: protein: recombinant; tags: N-terminal GST; dsDNA, one strand shown. The method in brief:
as §1

A further assay has as its target T3, ELK4 (Homo sapiens, UniProt P28324-2 1-405).
T3 sequence: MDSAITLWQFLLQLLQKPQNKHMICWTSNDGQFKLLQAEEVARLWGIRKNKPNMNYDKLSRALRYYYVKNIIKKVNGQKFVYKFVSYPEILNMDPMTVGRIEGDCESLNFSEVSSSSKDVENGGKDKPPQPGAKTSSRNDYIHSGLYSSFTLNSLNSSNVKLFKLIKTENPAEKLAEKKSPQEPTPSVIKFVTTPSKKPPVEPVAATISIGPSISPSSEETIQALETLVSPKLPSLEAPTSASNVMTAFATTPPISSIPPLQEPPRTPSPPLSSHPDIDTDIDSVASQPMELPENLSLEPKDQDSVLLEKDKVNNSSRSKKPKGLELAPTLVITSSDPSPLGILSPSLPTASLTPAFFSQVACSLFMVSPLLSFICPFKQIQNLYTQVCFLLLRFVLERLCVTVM
The conditions noted are these: protein: recombinant; tags: N-terminal GST; dsDNA, one strand shown. The method in brief: as §1

Another assay has as its target T4, ETV2 (Homo sapiens, UniProt O00321 1-342).
T4 sequence: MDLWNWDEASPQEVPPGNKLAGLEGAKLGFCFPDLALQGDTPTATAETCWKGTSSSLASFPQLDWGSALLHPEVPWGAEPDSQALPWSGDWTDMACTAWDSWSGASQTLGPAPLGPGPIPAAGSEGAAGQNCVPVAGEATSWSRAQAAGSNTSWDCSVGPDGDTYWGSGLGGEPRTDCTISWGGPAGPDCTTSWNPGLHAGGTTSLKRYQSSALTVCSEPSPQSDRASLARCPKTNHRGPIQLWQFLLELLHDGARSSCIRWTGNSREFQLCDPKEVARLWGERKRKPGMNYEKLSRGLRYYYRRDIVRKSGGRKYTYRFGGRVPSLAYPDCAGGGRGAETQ
The conditions noted are these: protein: recombinant; tags: N-terminal GST; dsDNA, one strand shown. The method in brief: as §1

The target of the next assay is T5, ELF3 (Homo sapiens, UniProt P78545 1-371).
T5 sequence: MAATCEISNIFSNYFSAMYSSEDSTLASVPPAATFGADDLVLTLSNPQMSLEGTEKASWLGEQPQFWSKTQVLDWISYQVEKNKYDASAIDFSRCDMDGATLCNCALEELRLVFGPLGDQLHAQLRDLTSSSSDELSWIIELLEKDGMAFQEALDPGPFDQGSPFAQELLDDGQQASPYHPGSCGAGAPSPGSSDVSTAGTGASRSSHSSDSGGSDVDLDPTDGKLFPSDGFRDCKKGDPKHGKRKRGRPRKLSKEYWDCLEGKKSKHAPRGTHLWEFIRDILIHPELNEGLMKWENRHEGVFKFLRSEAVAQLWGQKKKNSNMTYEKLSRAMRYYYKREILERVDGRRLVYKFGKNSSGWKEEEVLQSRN
The conditions noted are these: protein: recombinant; tags: N-terminal GST; dsDNA, one strand shown. A digest of the protocol: as §1

In a further assay the target is CRX (Homo sapiens, UniProt O43186 1-299). The conditions noted are these: protein: recombinant; tags: N-terminal GST; dsDNA, one strand shown. The method in brief: as §1
CRX, sequence (O43186 whole entry): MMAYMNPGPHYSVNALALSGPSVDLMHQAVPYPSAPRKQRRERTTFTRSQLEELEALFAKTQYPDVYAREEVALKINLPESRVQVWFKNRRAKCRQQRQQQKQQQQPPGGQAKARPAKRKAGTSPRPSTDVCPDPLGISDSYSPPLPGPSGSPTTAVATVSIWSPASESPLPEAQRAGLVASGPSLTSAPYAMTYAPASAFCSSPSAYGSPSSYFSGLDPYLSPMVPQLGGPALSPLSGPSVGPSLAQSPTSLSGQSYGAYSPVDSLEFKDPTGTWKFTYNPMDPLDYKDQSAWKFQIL
The target in another assay is ETV1 (Homo sapiens, UniProt P50549 1-477). The conditions noted are these: protein: recombinant; tags: N-terminal GST; dsDNA, one strand shown. A digest of the protocol:
as §1

The target of another assay is T6, ERF (Homo sapiens, UniProt P50548 1-548).
T6 sequence: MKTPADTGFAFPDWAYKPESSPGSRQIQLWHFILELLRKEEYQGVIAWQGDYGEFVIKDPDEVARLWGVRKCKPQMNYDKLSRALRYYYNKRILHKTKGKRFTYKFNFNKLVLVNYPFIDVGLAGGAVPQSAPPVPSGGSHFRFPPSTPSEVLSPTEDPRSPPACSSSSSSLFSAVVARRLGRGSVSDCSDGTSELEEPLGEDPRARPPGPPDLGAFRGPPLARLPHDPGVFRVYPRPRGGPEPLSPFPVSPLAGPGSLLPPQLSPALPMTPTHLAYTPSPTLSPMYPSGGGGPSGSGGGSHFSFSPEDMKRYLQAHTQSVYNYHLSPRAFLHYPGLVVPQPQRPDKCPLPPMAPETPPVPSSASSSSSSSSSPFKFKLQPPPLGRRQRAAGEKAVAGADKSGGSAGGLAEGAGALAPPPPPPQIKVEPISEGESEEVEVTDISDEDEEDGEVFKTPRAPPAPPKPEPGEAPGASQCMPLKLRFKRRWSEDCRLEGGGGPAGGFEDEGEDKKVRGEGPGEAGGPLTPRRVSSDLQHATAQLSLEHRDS
The settings on record: protein: recombinant; tags: N-terminal GST; dsDNA, one strand shown. The method in brief: as §1

In the next assay the target is T7, ETV3L (Homo sapiens, UniProt Q6ZN32 1-361).
T7 sequence: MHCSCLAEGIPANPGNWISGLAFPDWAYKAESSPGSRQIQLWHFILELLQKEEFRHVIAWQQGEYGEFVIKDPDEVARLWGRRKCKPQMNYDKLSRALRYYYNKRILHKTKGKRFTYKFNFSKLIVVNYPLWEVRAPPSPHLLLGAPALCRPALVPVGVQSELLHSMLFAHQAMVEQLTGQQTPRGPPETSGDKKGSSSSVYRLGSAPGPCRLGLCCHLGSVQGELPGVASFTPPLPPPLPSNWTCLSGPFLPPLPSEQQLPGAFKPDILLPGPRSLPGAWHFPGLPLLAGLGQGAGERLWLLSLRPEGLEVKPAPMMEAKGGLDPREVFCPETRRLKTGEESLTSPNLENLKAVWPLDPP
The settings on record: protein: recombinant; tags: N-terminal GST; dsDNA, one strand shown. A digest of the protocol:
as §1

The next assay concerns the target T8, ETS2 (Homo sapiens, UniProt P15036 1-469).
T8 sequence: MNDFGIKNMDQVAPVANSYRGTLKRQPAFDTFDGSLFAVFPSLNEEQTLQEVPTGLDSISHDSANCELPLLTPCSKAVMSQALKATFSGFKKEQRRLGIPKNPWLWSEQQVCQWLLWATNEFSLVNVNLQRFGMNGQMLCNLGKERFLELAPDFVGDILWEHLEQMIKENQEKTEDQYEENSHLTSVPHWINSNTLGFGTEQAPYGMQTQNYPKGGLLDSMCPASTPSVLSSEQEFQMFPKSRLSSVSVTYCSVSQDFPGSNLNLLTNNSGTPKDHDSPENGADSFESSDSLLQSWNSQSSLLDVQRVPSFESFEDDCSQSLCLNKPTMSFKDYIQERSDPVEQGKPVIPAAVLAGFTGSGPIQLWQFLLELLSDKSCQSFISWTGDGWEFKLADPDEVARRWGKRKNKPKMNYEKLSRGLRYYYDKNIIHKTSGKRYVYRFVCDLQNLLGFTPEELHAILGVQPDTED
The conditions noted are these: protein: recombinant; tags: N-terminal GST; dsDNA, one strand shown. A digest of the protocol:
as §1

Another assay concerns the target T9, SPDEF (Homo sapiens, UniProt O95238 1-335).
T9 sequence: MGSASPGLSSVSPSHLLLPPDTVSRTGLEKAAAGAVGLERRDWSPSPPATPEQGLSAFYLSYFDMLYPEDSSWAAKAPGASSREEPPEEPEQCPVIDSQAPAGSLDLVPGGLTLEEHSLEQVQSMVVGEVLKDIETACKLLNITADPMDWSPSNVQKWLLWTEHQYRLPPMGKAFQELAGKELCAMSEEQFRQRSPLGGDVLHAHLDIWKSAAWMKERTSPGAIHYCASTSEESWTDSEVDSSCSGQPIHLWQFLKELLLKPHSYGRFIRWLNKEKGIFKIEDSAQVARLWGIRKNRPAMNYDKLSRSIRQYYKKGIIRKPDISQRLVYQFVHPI
The settings on record: protein: recombinant; tags: N-terminal GST; dsDNA, one strand shown. A digest of the protocol: as §1

A further assay addresses T10, ETV7 (Homo sapiens, UniProt Q9Y603 1-341).
T10 sequence: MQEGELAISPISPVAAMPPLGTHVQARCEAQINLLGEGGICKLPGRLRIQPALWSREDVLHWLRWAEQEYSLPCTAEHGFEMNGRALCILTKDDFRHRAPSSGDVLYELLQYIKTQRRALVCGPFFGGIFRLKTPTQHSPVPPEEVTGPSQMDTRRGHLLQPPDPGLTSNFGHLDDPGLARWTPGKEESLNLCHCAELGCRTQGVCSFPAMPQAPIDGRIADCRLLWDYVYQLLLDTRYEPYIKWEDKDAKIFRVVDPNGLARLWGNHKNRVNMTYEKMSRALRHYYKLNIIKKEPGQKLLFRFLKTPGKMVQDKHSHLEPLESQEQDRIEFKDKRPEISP
The settings on record: protein: recombinant; tags: N-terminal GST; dsDNA, one strand shown. A digest of the protocol: as §1

A further assay has as its target T11, ELF5 (Homo sapiens, UniProt Q9UKW6-2 1-255).
T11 sequence: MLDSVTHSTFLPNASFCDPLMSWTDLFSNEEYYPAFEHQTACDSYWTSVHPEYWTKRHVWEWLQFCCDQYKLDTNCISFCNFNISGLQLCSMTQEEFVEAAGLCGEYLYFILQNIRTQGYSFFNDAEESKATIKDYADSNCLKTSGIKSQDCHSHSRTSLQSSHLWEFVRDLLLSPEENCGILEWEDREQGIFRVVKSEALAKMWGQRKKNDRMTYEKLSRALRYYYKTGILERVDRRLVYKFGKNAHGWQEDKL
The settings on record: protein: recombinant; tags: N-terminal GST; dsDNA, one strand shown. The method in brief: as §1

The next assay deals with T12, ETV3 (Homo sapiens, UniProt P41162-2 1-143).
T12 sequence: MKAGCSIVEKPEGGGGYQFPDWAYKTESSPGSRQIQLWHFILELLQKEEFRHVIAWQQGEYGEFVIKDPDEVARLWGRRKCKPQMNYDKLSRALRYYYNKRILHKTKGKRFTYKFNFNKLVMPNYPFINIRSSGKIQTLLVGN
The settings on record: protein: recombinant; tags: N-terminal GST; dsDNA, one strand shown. A digest of the protocol: as §1

The next assay concerns the target ETV6 (Homo sapiens, UniProt P41212 1-452). The conditions noted are these: protein: recombinant; tags: N-terminal GST; dsDNA, one strand shown. A digest of the protocol: as §1

ETV6, sequence (P41212 whole entry): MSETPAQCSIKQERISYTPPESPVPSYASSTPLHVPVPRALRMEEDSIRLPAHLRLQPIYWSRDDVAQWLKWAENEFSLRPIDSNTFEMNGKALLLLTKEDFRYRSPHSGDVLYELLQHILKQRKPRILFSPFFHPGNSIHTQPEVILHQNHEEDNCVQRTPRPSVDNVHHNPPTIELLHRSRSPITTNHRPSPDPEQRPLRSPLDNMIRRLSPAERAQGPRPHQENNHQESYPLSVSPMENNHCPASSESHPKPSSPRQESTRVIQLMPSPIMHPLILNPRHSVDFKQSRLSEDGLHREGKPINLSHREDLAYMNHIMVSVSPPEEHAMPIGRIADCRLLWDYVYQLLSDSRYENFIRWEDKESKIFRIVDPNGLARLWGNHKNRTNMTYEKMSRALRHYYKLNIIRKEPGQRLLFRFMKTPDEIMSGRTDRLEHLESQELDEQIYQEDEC
ETV1, sequence (P50549 whole entry): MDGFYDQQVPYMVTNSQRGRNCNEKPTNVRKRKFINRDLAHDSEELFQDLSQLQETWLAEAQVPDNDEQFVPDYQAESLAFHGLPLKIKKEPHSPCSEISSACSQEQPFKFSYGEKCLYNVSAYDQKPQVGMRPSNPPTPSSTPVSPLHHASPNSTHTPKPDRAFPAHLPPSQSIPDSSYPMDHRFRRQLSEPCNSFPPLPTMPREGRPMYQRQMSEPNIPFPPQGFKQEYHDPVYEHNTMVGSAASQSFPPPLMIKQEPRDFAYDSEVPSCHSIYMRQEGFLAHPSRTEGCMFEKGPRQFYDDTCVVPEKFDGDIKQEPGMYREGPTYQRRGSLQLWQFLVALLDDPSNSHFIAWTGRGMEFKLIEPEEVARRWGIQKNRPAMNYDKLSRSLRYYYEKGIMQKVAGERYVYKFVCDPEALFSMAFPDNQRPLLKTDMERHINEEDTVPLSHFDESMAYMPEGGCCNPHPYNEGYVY
ELF4, sequence (Q99607 whole entry): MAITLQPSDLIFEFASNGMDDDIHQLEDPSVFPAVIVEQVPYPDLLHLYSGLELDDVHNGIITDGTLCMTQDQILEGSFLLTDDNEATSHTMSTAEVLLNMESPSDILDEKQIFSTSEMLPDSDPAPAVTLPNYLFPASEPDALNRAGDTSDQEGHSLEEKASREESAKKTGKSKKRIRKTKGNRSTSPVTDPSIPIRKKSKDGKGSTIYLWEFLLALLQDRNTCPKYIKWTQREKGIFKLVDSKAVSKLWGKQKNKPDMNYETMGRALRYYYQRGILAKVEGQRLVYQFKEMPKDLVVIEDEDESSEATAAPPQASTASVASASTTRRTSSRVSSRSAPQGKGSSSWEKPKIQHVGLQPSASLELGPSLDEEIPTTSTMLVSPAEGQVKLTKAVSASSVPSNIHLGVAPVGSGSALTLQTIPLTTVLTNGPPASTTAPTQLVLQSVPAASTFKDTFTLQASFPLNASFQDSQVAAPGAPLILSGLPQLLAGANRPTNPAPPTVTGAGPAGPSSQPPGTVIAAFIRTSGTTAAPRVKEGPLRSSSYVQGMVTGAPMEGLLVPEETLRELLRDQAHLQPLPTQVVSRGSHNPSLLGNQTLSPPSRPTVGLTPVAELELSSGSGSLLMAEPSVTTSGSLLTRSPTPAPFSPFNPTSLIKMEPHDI
HSF1, sequence (Q00613 whole entry): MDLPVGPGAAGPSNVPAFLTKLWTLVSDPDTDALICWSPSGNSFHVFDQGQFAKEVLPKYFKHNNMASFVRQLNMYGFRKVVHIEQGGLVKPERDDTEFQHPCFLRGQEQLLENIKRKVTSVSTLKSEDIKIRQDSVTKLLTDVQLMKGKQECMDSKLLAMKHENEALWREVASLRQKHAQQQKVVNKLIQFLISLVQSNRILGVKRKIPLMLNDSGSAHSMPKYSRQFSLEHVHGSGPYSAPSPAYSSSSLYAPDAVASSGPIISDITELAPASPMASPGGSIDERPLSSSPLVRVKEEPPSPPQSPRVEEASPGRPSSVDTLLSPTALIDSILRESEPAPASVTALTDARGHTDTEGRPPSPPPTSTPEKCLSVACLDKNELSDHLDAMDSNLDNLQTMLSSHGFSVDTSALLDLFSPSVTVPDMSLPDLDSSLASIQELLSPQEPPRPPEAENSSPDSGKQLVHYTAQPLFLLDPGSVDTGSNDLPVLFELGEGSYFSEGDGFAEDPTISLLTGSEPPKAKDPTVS

CGATGG: the binding signal with FEV is 1.23 fold enrichment (6-mer frequency, TF over GST control); in the assay with ETV5, 1.28 fold enrichment (6-mer frequency, TF over GST control); with HSF1, 1.36 fold enrichment (6-mer frequency, TF over GST control); with SPIC it was 1.31 fold enrichment (6-mer frequency, TF over GST control); with ELF4 it was 1.36 fold enrichment (6-mer frequency, TF over GST control); with ELK4, 1.46 fold enrichment (6-mer frequency, TF over GST control). Moreover, the binding signal in the assay with ETV2 was 1.34 fold enrichment (6-mer frequency, TF over GST control); in the assay with ELF3, 1.15 fold enrichment (6-mer frequency, TF over GST control); in the assay with CRX, 1.14 fold enrichment (6-mer frequency, TF over GST control); with ETV1, 1.41 fold enrichment (6-mer frequency, TF over GST control); with ERF, 1.18 fold enrichment (6-mer frequency, TF over GST control); with ETV3L, 1.34 fold enrichment (6-mer frequency, TF over GST control). For the same sequence, the binding signal was 1.33 fold enrichment (6-mer frequency, TF over GST control) with ETS2; 1.29 fold enrichment (6-mer frequency, TF over GST control) with SPDEF; 1.39 fold enrichment (6-mer frequency, TF over GST control) in the assay with ETV7; 1.18 fold enrichment (6-mer frequency, TF over GST control) with ELF5; 1.24 fold enrichment (6-mer frequency, TF over GST control) in the assay with ETV3; 1.33 fold enrichment (6-mer frequency, TF over GST control) in the assay with ETV6.

Source of the values: publication PMC7862700, “An all-to-all approach to the identification of sequence-specific readers for epigenetic DNA modifications on cytosine”.
